These results are taken from PubChem BioAssay (NCI).

Among the test systems are SK-MEL-2 melanoma; EKVX NSCLC; SN12C renal; UO-31 renal; TK-10 renal; ACHN renal; CAKI-1 renal; A498 renal; CCRF-CEM leukemia; MOLT-4 leukemia; SR leukemia; RPMI-8226 leukemia; OVCAR-8 ovarian; OVCAR-5 ovarian; OVCAR-4 ovarian; SK-OV-3 ovarian; IGROV1 ovarian; OVCAR-3 ovarian; HS 578T breast; NCI/ADR-RES ovarian.
Common to all, as to experiment: NCI-60 one-dose screen, 48 h (100 = growth as untreated, 0 = no growth, -100 = all killed)
Common to all, as to settings: 10 µM unless noted

Compounds without any hit were thinned out: in the full panel of roughly 83,000, 20% have a hit.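 In brief: 96-well plates, 48 h treatment, single concentration, percent growth endpoint.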 Unmarked numbers belong to inactive results. Activity calls are given as the source filed them. Rule for the calls: active = growth percent below 10; inactive = the rest.

On to `Nc1nc(N)c2c(n1)NC(c1cccc(Nc3ccnc4cc(C(F)(F)F)ccc34)c1)CC(c1ccc(Cl)cc1)=N2` (stereo not given), for which the growth was 42.7% with SK-MEL-2 melanoma; 50.8% in the test with EKVX NSCLC; 63.9% in the test with SN12C renal; 62.7% in the test with UO-31 renal; 87.4% in the test with TK-10 renal; 72.7% in the test with ACHN renal. Besides, the growth was 45.5% in the test on CAKI-1 renal; 82% in the test with A498 renal; 19.2% in the test with CCRF-CEM leukemia; 7.52% (active) with MOLT-4 leukemia; 3.26% (active) in the test with SR leukemia; -1.21% (active) with RPMI-8226 leukemia. The growth in the test on OVCAR-8 ovarian was 62.4%; in the test on OVCAR-5 ovarian it was 105%; in the test with OVCAR-4 ovarian, 60.1%; with SK-OV-3 ovarian, 64.9%; in the test with IGROV1 ovarian it was 52.9%; in the test on OVCAR-3 ovarian, 26.6%. Further, the growth is 62.1% in the test with HS 578T breast and 54.4% in the test with NCI/ADR-RES ovarian.

As to `NS(=O)(=O)Oc1cccc(-c2nc3sccn3c2-c2ccccc2)c1`, the growth in the test with SK-MEL-2 melanoma was 55.6%; with EKVX NSCLC, 66.7%; in the test with SN12C renal, 53%; in the test on UO-31 renal, 68.8%; in the test with TK-10 renal, 87.9%; in the test on ACHN renal, 75.1%. Besides, the growth is 45.7% in the test on CAKI-1 renal; 7.63% (active) in the test with A498 renal; 40.2% with CCRF-CEM leukemia; 31.1% in the test on MOLT-4 leukemia; 19.8% in the test with SR leukemia; 44.1% in the test on RPMI-8226 leukemia. The growth in the test on OVCAR-8 ovarian was 66.8%; in the test on OVCAR-5 ovarian, 95.2%; in the test on OVCAR-4 ovarian, 74.9%; with SK-OV-3 ovarian, 76.7%; in the test with IGROV1 ovarian it was 54.4%; in the test on OVCAR-3 ovarian, 39.1%. For the same compound, the growth in the test with HS 578T breast is 47%; with NCI/ADR-RES ovarian, 48.1%.

In the case of `CCCCC#Cc1c(I)n(C2OC(CO[Si](C)(C)C(C)(C)C)C3OC(C)(C)OC32)c(=O)[nH]c1=O` (stereo not given), the growth was 55.6% with SK-MEL-2 melanoma; 92.2% with EKVX NSCLC; 85.1% with SN12C renal; 56.1% in the test on UO-31 renal; 68.9% with TK-10 renal; 72.5% in the test with ACHN renal. Further, the growth in the test on CAKI-1 renal is 74.4%; in the test on A498 renal, 99.1%; in the test with CCRF-CEM leukemia it was 8.63% (active); with MOLT-4 leukemia, 4.72% (active); in the test on SR leukemia, -5.46% (active); in the test with RPMI-8226 leukemia, -46.9% (active). For the same compound, the growth is 85.7% in the test on OVCAR-8 ovarian; 82.5% with OVCAR-5 ovarian; 70.3% in the test on OVCAR-4 ovarian; 98.8% in the test with SK-OV-3 ovarian; 83.8% with IGROV1 ovarian; 42.7% with OVCAR-3 ovarian. Also, the growth was 100% in the test with HS 578T breast and 84.5% in the test with NCI/ADR-RES ovarian.

With `CN(C)c1ccc(/C=N/NC(=O)CSc2nc3sc4c(c3c(=O)n2-c2ccccc2)CCCCC4)cc1`, the growth in the test on SK-MEL-2 melanoma is 78.6%; with EKVX NSCLC, 47%; with SN12C renal it was 55.5%; with UO-31 renal, 77.8%; with TK-10 renal, 64.9%; with ACHN renal it was 24.6%. The growth with CAKI-1 renal was 8.87% (active); with A498 renal it was 34.8%; with CCRF-CEM leukemia, 70.9%; with MOLT-4 leukemia, 71.8%; in the test with SR leukemia, 22.7%; in the test with RPMI-8226 leukemia, 76.8%. The growth with OVCAR-8 ovarian is 20.6%; in the test on OVCAR-5 ovarian, 50.7%; with OVCAR-4 ovarian it was 19.7%; with SK-OV-3 ovarian, 67.1%; in the test on IGROV1 ovarian, 36.5%; in the test with OVCAR-3 ovarian it was 12%. Further, the growth with HS 578T breast is 23.9%; in the test with NCI/ADR-RES ovarian it was 59.1%.

As to `CN1CCN(Cc2ccc(NC(=O)c3cncc(C#Cc4c(N)ncc5c(F)cccc45)c3)cc2C(F)(F)F)CC1`, the growth in the test with SK-MEL-2 melanoma is -65.4% (active); with EKVX NSCLC, 10.6%; in the test on SN12C renal it was -92.6% (active); in the test with UO-31 renal, -86.2% (active); in the test with TK-10 renal, -95.1% (active); in the test with ACHN renal it was -79% (active). For the same compound, the growth is -70.4% (active) in the test on CAKI-1 renal; -1.72% (active) with A498 renal; -39.8% (active) with CCRF-CEM leukemia; -72.4% (active) in the test with MOLT-4 leukemia; -49% (active) with SR leukemia; -26.5% (active) in the test with RPMI-8226 leukemia. In addition, the growth with OVCAR-8 ovarian was -72.8% (active); in the test with OVCAR-5 ovarian, -33.3% (active); in the test on OVCAR-4 ovarian, -59.1% (active); in the test on SK-OV-3 ovarian it was 2.69% (active); in the test with IGROV1 ovarian, -69.4% (active); in the test with OVCAR-3 ovarian, -84.8% (active). In addition, the growth in the test with HS 578T breast was -25.8% (active); in the test on NCI/ADR-RES ovarian it was -45.1% (active).

For `Cn1nc(-c2ccc(Cl)cc2)nc2c(=O)n(C)c(=O)nc1-2`, the growth is -44.6% (active) in the test with SK-MEL-2 melanoma; -31.2% (active) with EKVX NSCLC; -72.5% (active) in the test with SN12C renal; 12.3% in the test on UO-31 renal; 70.3% in the test on TK-10 renal; -88.7% (active) in the test with ACHN renal. For the same compound, the growth with CAKI-1 renal was 6.17% (active); in the test with A498 renal, -94.8% (active); in the test with CCRF-CEM leukemia, -27.6% (active); in the test with MOLT-4 leukemia, -47.3% (active); in the test with SR leukemia it was -40.5% (active); with RPMI-8226 leukemia, -22.7% (active). In addition, the growth in the test on OVCAR-8 ovarian was -58.8% (active); in the test with OVCAR-5 ovarian, -89.1% (active); in the test on OVCAR-4 ovarian, -99.7% (active); with SK-OV-3 ovarian, 32.6%; in the test with IGROV1 ovarian, 7.78% (active); in the test on OVCAR-3 ovarian, -40.2% (active). The growth was -4.75% (active) with HS 578T breast and -21.5% (active) with NCI/ADR-RES ovarian.

Turning to `O=C1CCC(C(=O)N/N=C/c2ccc([N+](=O)[O-])cc2)N1` (stereo not given), the growth is 102% with SK-MEL-2 melanoma; 102% in the test with EKVX NSCLC; 103% with SN12C renal; 83.4% with UO-31 renal; 93% with TK-10 renal; 101% in the test with ACHN renal. In addition, the growth in the test with CAKI-1 renal is 93%; in the test with A498 renal it was 106%; in the test with CCRF-CEM leukemia it was 97%; with MOLT-4 leukemia it was 102%; in the test with SR leukemia, 113%; in the test on RPMI-8226 leukemia it was 100%. Besides, the growth with OVCAR-8 ovarian is 101%; with OVCAR-5 ovarian, 105%; with OVCAR-4 ovarian, 104%; in the test on SK-OV-3 ovarian it was 105%; in the test on IGROV1 ovarian, 100%; with OVCAR-3 ovarian, 105%. Moreover, the growth with HS 578T breast is 98.8%; with NCI/ADR-RES ovarian it was 103%.

As to `O=C(Nc1ccc2c(c1)-c1ccccc1C2)C1CC(=O)N(c2ccc3c(c2)OCO3)C1` (stereo not given), the growth with SK-MEL-2 melanoma was 89.2% [50 µM]; with EKVX NSCLC, 78.1% [50 µM]; in the test on SN12C renal it was 73% [50 µM]; in the test on UO-31 renal it was 97.7% [50 µM]; in the test on TK-10 renal it was 60.6% [50 µM]; in the test on ACHN renal, 64.5% [50 µM]. Besides, the growth is 61% [50 µM] with CAKI-1 renal; 26.1% [50 µM] in the test with A498 renal; 100% [50 µM] with CCRF-CEM leukemia; 99.7% [50 µM] in the test with MOLT-4 leukemia; 77.2% [50 µM] in the test on SR leukemia; 81.8% [50 µM] with RPMI-8226 leukemia. For the same compound, the growth is 28.5% [50 µM] in the test with OVCAR-8 ovarian; 83.5% [50 µM] in the test on OVCAR-5 ovarian; 2.45% [50 µM] (active) in the test with OVCAR-4 ovarian; 76.1% [50 µM] with SK-OV-3 ovarian; 80.5% [50 µM] with IGROV1 ovarian; 31.3% [50 µM] in the test with OVCAR-3 ovarian. In addition, the growth is 31.7% [50 µM] with HS 578T breast and 58.9% [50 µM] in the test with NCI/ADR-RES ovarian.
